The results in this text go back to publication PMC7862700, “An all-to-all approach to the identification of sequence-specific readers for epigenetic DNA modifications on cytosine”.

Common to all, as to test: DAPPL (digital affinity profiling via proximity ligation, sequencing); 10 mM Tris-HCl pH 7.5, 50 mM NaCl, 1 mM DTT, 4% glycerol, room temperature, 30 min; GST-TFs on glutathione beads, 16-mer random dsDNA library, 0.1% formaldehyde crosslink after washing; high values mean tight binding
Settings in all cases: protein: recombinant; tags: N-terminal GST; dsDNA, one strand shown

The target of assay [1] is T1, FLI1 (Homo sapiens, UniProt Q01543 1-452).
T1 sequence: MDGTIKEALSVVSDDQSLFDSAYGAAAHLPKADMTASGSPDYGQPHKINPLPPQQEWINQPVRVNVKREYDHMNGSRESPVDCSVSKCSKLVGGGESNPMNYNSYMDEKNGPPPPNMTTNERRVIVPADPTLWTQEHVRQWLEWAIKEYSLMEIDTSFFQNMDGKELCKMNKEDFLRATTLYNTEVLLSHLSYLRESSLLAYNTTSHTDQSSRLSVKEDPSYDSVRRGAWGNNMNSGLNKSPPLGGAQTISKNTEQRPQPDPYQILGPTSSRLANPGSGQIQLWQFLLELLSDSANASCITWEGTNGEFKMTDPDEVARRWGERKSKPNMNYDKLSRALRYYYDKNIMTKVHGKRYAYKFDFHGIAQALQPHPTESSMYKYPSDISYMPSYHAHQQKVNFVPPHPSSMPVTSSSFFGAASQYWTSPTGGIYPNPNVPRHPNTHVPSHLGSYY
The method, boiled down: (§1)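 Binding signal is each hexamer's read frequency for a factor divided by its frequency in the tag-only sample. The factors were GST-fused human transcription factors from yeast, captured on glutathione beads, DNA-barcoded and pooled with that sample. Pools were incubated with 200 nmole of a random double-stranded 16-mer DNA library in Tris/NaCl/DTT/glycerol buffer at room temperature for 30 min, then washed, crosslinked with 0.1% formaldehyde, proximity-ligated with BsaI/T4 ligase (1 h, 37 °C), PCR-amplified and sequenced on an Illumina NextSeq500.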

For assay [2], the target named is T2, ELK1 (Homo sapiens, UniProt P19419 1-428).
T2 sequence: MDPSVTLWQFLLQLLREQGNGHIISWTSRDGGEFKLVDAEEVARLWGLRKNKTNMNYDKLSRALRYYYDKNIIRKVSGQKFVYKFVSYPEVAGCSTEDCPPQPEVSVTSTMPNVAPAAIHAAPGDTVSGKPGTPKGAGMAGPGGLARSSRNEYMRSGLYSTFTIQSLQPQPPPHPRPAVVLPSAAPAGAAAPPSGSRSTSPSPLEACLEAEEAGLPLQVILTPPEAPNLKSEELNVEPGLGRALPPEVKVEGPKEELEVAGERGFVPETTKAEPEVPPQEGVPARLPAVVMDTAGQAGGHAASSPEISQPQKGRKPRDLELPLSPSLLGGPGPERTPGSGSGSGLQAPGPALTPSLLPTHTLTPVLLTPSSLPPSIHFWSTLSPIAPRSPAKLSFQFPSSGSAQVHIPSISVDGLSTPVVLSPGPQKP
The method in brief: as §1

The target in assay [3] is T3, GABPA (Homo sapiens, UniProt Q06546 1-454).
T3 sequence: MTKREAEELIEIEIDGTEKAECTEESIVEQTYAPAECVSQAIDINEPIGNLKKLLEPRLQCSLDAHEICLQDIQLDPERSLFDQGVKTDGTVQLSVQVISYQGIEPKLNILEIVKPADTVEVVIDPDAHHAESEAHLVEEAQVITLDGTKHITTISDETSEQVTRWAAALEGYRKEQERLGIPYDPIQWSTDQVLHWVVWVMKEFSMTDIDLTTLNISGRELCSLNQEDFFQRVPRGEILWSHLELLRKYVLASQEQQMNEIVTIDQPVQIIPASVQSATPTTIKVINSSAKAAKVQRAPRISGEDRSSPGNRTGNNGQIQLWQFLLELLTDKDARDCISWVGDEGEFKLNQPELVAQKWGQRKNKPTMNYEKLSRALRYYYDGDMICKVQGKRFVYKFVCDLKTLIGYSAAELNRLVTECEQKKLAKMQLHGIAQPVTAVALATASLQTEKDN
The method in brief: as §1

Assay [4] deals with T4, ERG (Homo sapiens, UniProt P11308 1-479).
T4 sequence: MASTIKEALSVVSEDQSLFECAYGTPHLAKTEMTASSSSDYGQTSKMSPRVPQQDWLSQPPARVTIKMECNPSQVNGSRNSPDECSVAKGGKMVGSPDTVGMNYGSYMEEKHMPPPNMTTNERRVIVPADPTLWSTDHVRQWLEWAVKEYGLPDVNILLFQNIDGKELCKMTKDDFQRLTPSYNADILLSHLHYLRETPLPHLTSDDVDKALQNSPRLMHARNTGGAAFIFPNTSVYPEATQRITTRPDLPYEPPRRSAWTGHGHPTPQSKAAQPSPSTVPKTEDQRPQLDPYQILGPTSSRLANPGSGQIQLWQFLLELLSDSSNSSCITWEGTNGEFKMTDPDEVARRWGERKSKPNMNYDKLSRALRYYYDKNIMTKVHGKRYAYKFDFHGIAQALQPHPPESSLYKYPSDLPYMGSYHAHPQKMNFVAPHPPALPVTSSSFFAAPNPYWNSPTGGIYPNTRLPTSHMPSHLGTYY
The method in brief: as §1

Assay [5] addresses ELF1 (Homo sapiens, UniProt P32519 1-619). The method, boiled down: as §1
Assay [6] has as its target T5, EHF (Homo sapiens, UniProt Q9NZC4 1-300).
T5 sequence: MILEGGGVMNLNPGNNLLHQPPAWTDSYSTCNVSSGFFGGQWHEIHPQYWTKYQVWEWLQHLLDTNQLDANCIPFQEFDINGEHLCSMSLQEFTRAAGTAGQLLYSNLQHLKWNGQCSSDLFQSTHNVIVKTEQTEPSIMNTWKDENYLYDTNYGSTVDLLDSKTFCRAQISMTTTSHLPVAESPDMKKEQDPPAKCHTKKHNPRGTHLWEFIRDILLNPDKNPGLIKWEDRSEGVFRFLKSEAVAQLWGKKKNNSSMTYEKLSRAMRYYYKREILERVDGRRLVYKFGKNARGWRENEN
The method in brief: as §1

In assay [7] the target is SPI1 (Homo sapiens, UniProt P17947 1-270). The method, boiled down:
as §1

Assay [8] has as its target SPIB (Homo sapiens, UniProt Q01892 1-262). The method in brief:
as §1

In assay [9] the target is T6, ELK3 (Homo sapiens, UniProt P41970 1-407).
T6 sequence: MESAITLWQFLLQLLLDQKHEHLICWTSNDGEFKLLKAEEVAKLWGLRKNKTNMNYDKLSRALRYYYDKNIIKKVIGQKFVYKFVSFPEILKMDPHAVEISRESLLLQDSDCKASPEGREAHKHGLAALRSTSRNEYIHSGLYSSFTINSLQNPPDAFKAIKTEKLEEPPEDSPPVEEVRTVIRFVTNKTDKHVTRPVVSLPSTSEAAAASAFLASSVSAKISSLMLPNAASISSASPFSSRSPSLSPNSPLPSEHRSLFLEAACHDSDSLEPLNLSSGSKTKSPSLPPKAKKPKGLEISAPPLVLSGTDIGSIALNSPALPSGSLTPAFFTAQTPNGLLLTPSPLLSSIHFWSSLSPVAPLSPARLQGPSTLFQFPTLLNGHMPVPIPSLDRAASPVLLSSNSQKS
The method in brief:
as §1

Sequence of ELF1 (P32519 whole entry): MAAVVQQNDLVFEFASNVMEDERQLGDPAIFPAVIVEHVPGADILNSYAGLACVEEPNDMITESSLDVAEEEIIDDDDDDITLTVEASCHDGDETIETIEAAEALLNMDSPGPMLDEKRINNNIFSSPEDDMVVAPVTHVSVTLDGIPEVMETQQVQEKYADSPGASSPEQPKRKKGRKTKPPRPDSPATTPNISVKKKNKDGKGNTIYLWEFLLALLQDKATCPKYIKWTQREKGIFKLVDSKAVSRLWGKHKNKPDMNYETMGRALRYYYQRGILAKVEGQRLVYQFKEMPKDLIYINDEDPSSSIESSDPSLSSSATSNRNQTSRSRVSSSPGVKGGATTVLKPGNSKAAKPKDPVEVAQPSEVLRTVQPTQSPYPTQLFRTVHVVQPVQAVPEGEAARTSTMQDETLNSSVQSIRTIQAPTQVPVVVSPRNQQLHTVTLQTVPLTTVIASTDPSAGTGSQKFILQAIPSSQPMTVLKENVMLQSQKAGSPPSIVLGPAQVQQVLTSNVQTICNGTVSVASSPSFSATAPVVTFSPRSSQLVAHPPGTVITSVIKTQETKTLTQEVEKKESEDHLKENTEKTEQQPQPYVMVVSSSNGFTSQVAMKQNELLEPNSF
Sequence of SPIB (Q01892 whole entry): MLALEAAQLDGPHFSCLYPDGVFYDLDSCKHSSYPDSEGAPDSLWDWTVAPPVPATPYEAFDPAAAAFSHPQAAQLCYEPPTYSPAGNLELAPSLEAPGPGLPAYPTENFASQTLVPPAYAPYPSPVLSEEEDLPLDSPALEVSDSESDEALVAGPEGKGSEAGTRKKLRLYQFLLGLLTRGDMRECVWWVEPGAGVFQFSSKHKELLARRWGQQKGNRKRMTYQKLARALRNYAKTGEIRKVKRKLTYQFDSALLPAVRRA

In the case of CCTAAT, the binding signal was 1.32 fold enrichment (6-mer frequency, TF over GST control) in assay [1]; 1.12 fold enrichment (6-mer frequency, TF over GST control) in assay [2]; 1.29 fold enrichment (6-mer frequency, TF over GST control) in [3]; 1.34 fold enrichment (6-mer frequency, TF over GST control) in assay [4]; 1.39 fold enrichment (6-mer frequency, TF over GST control) in [5]; 1.28 fold enrichment (6-mer frequency, TF over GST control) in [6]. Also, the binding signal was 1.34 fold enrichment (6-mer frequency, TF over GST control) in assay [7]; 1.44 fold enrichment (6-mer frequency, TF over GST control) in assay [8]; 1.29 fold enrichment (6-mer frequency, TF over GST control) in assay [9].

As to AAGTAC, the binding signal in [1] was 1.52 fold enrichment (6-mer frequency, TF over GST control); in assay [2] it was 1.74 fold enrichment (6-mer frequency, TF over GST control); in assay [3], 1.44 fold enrichment (6-mer frequency, TF over GST control); in assay [4], 1.53 fold enrichment (6-mer frequency, TF over GST control); in [5], 1.49 fold enrichment (6-mer frequency, TF over GST control); in [6] it was 1.59 fold enrichment (6-mer frequency, TF over GST control). For the same sequence, the binding signal in assay [7] was 1.62 fold enrichment (6-mer frequency, TF over GST control); in [8], 1.57 fold enrichment (6-mer frequency, TF over GST control); in assay [9], 1.73 fold enrichment (6-mer frequency, TF over GST control).

Turning to CCCGAA, the binding signal in assay [1] was 1.44 fold enrichment (6-mer frequency, TF over GST control); in assay [2], 1.26 fold enrichment (6-mer frequency, TF over GST control); in [3], 1.51 fold enrichment (6-mer frequency, TF over GST control); in assay [4] it was 1.18 fold enrichment (6-mer frequency, TF over GST control); in [5], 1.39 fold enrichment (6-mer frequency, TF over GST control); in [6] it was 1.3 fold enrichment (6-mer frequency, TF over GST control). Moreover, the binding signal is 1.36 fold enrichment (6-mer frequency, TF over GST control) in [7]; 1.27 fold enrichment (6-mer frequency, TF over GST control) in [8]; 1.2 fold enrichment (6-mer frequency, TF over GST control) in [9].

In the case of TTTTCG, the binding signal was 1.18 fold enrichment (6-mer frequency, TF over GST control) in assay [1]; 1.28 fold enrichment (6-mer frequency, TF over GST control) in assay [2]; 1.24 fold enrichment (6-mer frequency, TF over GST control) in assay [3]; 1.2 fold enrichment (6-mer frequency, TF over GST control) in [4]; 1.22 fold enrichment (6-mer frequency, TF over GST control) in [5]; 1.25 fold enrichment (6-mer frequency, TF over GST control) in assay [6]. Moreover, the binding signal in [7] was 1.27 fold enrichment (6-mer frequency, TF over GST control); in assay [8], 1.16 fold enrichment (6-mer frequency, TF over GST control); in [9], 1.35 fold enrichment (6-mer frequency, TF over GST control).

Regarding CCCTCG, the binding signal was 1.23 fold enrichment (6-mer frequency, TF over GST control) in assay [1]; 1.34 fold enrichment (6-mer frequency, TF over GST control) in [2]; 1.38 fold enrichment (6-mer frequency, TF over GST control) in assay [3]; 1.14 fold enrichment (6-mer frequency, TF over GST control) in [4]; 1.34 fold enrichment (6-mer frequency, TF over GST control) in assay [5]; 1.24 fold enrichment (6-mer frequency, TF over GST control) in [6]. The binding signal in assay [7] is 1.23 fold enrichment (6-mer frequency, TF over GST control); in assay [8] it was 1.34 fold enrichment (6-mer frequency, TF over GST control); in assay [9], 1.15 fold enrichment (6-mer frequency, TF over GST control).

Take CACAAG: the binding signal in assay [1] is 1.2 fold enrichment (6-mer frequency, TF over GST control); in [2], 1.17 fold enrichment (6-mer frequency, TF over GST control); in [3], 1.15 fold enrichment (6-mer frequency, TF over GST control); in [4] it was 1.09 fold enrichment (6-mer frequency, TF over GST control); in [5], 1.18 fold enrichment (6-mer frequency, TF over GST control); in assay [6] it was 1.14 fold enrichment (6-mer frequency, TF over GST control). For the same sequence, the binding signal in [7] is 1.12 fold enrichment (6-mer frequency, TF over GST control); in assay [8], 1.13 fold enrichment (6-mer frequency, TF over GST control); in assay [9], 1.16 fold enrichment (6-mer frequency, TF over GST control).

On to ATGACA, for which the binding signal in [1] is 1.34 fold enrichment (6-mer frequency, TF over GST control); in assay [2] it was 1.32 fold enrichment (6-mer frequency, TF over GST control); in [3], 1.45 fold enrichment (6-mer frequency, TF over GST control); in [4] it was 1.32 fold enrichment (6-mer frequency, TF over GST control); in assay [5], 1.39 fold enrichment (6-mer frequency, TF over GST control); in assay [6], 1.32 fold enrichment (6-mer frequency, TF over GST control). In addition, the binding signal is 1.29 fold enrichment (6-mer frequency, TF over GST control) in [7]; 1.32 fold enrichment (6-mer frequency, TF over GST control) in assay [8]; 1.3 fold enrichment (6-mer frequency, TF over GST control) in assay [9].
